From ChEMBL document CHEMBL4513216, “Probing the Open Global Health Chemical Diversity Library for Multistage-Active Starting Points for Next-Generation Antimalarials” (ACS Infect Dis, 2020)
Screen size: about 68,000 compounds; about 2,700 (4%) showed an effect of 50% or more. The full list was thinned out, with strong results kept by preference.

system: Plasmodium berghei; assay: Screen against P. berghei liver stage (PbLuc), transformed with Luciferase, at 2uM; assay type: functional, HepG2; conditions: tested at 2 uM

Compared with `CCn1cc(CN2CCCC(c3[nH]ncc3-c3ccc(C)cc3)C2)cn1` (stereo not given), `Cc1cnn(CC2CCCN2C(=O)CCc2ccncc2)c1` (stereo not given) is higher in INHIBITION: -20.72% for the first, -5.39% for the second.

First: CN(C)Cc1nn(C)c2c1CCN(C(=O)c1cccnc1)C2
Second: CC(C)c1nc2c(n1C)CCN(CC(=O)Nc1cccnc1)C2
The INHIBITION of the first is higher: 47.97% for the first, -14.17% for the second.

First: CNC(=O)c1cccc(CCNc2ncc(Br)cn2)c1
Second: CCOCc1cccc(S(=O)(=O)Nc2ncc(C)s2)c1
The INHIBITION of the first is lower: 12.41% for the first, 44.59% for the second.

Going from `CCn1cc(N)c(-c2nnc3n2CCCC3)n1` to `CCc1ncc2c(n1)CN(c1nnc(C)c(C)c1C#N)CC2`, the INHIBITION rises from -37.89% to 23.43%.

Compared with `Cn1nnc2cc(C(=O)NS(=O)(=O)c3cccc(C#N)c3)ccc21`, `Cc1cccc(S(=O)(=O)NC(=O)c2ccc3c(c2)nnn3C)c1` is higher in INHIBITION: -40.9% for the first, 53.99% for the second.

Compared with `Cn1nnc2cc(C(=O)NS(=O)(=O)c3ccc(F)cc3)ccc21`, `CN(CCCOc1ccc(F)cc1)S(=O)(=O)c1cnn(C)c1` is lower in INHIBITION: 28.72% for the first, -6.65% for the second.

Compared with `Cc1cc(-c2cnc(N3CCCC(C)C3)nc2-c2cccnc2C)on1` (stereo not given), `Cc1cccc(-c2nccnc2C2CCN(C)CC2)c1C` is higher in INHIBITION: -39.75% for the first, -25.17% for the second.

Going from `CS(=O)(=O)NCc1n[nH]c2c1CCN(C(=O)c1ccsc1)C2` to `N#Cc1ccc(C(=O)N2CCc3c(COCC4CC4)cncc3C2)cc1`, the INHIBITION falls from 19.56% to -20.87%.

Compared with `CCC(=O)NCc1cc(Br)ccc1OC(F)F`, `CC(C)(C)C(O)CCNC(=O)c1ccc(F)cc1Cl` (stereo not given) is lower in INHIBITION: 43.8% for the first, -9.71% for the second.

First: CS(=O)(=O)N1CCN2C(=O)N(C3CCOCC3)C[C@H]2C1
Second: CN1CCN2C(=O)N(C3CCOCC3)C[C@H]2C1
The INHIBITION of the first is lower: 35.89% for the first, 52.36% for the second.

First: CN1CCN2C(=O)N(C3CCCCC3)C[C@H]2C1
Second: Cc1c[nH]nc1C1CCN(C(=O)C2CCCC2)C1 (stereo not given)
The INHIBITION of the first is lower: -22.32% for the first, 41.21% for the second.

Compared with `CSC1(CNC(=O)N(C)Cc2ccc(C)s2)CCOCC1`, `CSC1(CNC(=O)N(C)Cc2sccc2C)CCOCC1` is higher in INHIBITION: -18.99% for the first, 57.16% for the second.

First: CSC1(CNC(=O)NCc2sccc2C)CCOCC1
Second: COC(=O)c1sc2cccc(F)c2c1CNC(=O)C1CCOC1 (stereo not given)
The INHIBITION of the first is lower: 13.58% for the first, 33.02% for the second.

Compared with `CC(C)N(C)CC(=O)NCCc1nc(C(F)(F)F)cs1`, `Cc1cc(C(F)(F)F)nn1CCNC(=O)C(C)n1ccnc1C(C)C` (stereo not given) is higher in INHIBITION: -18.28% for the first, -4.93% for the second.

Compared with `CN(C)Cc1nnc(C2CCN(c3ncccn3)CC2)n1C1CC1`, `CN(C)Cc1nnc(C2CCN(c3ncccc3Cl)CC2)n1C1CC1` is higher in INHIBITION: -61.17% for the first, 84.18% for the second.

First: Cc1cnc(C)c(N2CCC(c3nnc(CN(C)C)n3C3CC3)CC2)n1
Second: Cc1nnc(NC(=O)CN2CCc3c(nc(C4CC4)n3C)C2)s1
The INHIBITION of the first is lower: -13.88% for the first, 51.94% for the second.

Compared with `Cn1cncc1CN1CCC2(CC1)COCCN(S(C)(=O)=O)C2`, `CCC(=O)N1CCC2(COCc3cnc(N4CCOCC4)nc32)C1` (stereo not given) is higher in INHIBITION: -38.72% for the first, 35.84% for the second.

Going from `CCCN(CC1CC1)S(=O)(=O)c1ccc(NC(C)=O)cc1` to `CC(C)c1ccc(OCCC(=O)N2CCC(CC(N)=O)CC2)cc1`, the INHIBITION rises from -13.12% to 31.19%.

Compared with `CC(C)(O)CCc1cccc(C(=O)N2CCC[C@H]2C(N)=O)c1`, `CCOC(=O)CCNC(=O)N1CCOC(Cc2cccc(OC)c2)C1` (stereo not given) is higher in INHIBITION: 6.26% for the first, 25.37% for the second.

Going from `CN(CCOc1ccc(F)cc1)S(=O)(=O)c1cnn(C)c1` to `Cc1ccc(OCCN(C)S(=O)(=O)c2cnn(C)c2)cc1`, the INHIBITION rises from -11.34% to 31.54%.

First: CN(CCCOc1ccccc1)S(=O)(=O)c1cnn(C)c1
Second: COc1ccc(OCCN(C)S(=O)(=O)c2cnn(C)c2)cc1
The INHIBITION of the first is lower: -2.63% for the first, 83.12% for the second.

Compared with `CN(C)CCOc1ccc(N(C)S(=O)(=O)c2cnn(C)c2)cc1`, `CC(C)N(C)Cc1cnc2n1CCN(S(=O)(=O)c1ccccc1)C2` is lower in INHIBITION: 57.68% for the first, 29.3% for the second.

Compared with `Cc1oc(C(=O)O)cc1S(=O)(=O)Nc1cccc(-n2nccc2C)c1`, `Cc1ncccc1-c1cc2cccnc2n1CCCNC(=O)C(C)(C)C` is lower in INHIBITION: 37.15% for the first, 24.98% for the second.

Going from `NC(=O)C1(Cc2ccc(-c3ccccc3)cc2)CCNC1` (stereo not given) to `COCC(=O)N1CCC2(COCc3cnc(-c4ccccc4)nc32)C1` (stereo not given), the INHIBITION falls from 9.18% to -22.64%.

Compared with `CCOC(=O)CNC(=O)N1CCOC(CCc2ccccc2)C1` (stereo not given), `CCOC(=O)CNC(=O)N1CCOC(Cc2ccc(OC)cc2)C1` (stereo not given) is higher in INHIBITION: -18.39% for the first, 55.66% for the second.

Compared with `CN(C)CCOCC1CN(Cc2ccncc2)Cc2nnn(C)c21` (stereo not given), `CC(C)c1nc2c(n1C)CCN(CC(=O)Nc1ccncc1)C2` is lower in INHIBITION: 7.1% for the first, -14.17% for the second.

Compared with `CN1CCC(N(CCc2ccccc2)C(=O)COCC2CCCO2)CC1` (stereo not given), `COCCN1CCC2(CC1)CC(NC(=O)CN(C)C)c1ccccc1O2` (stereo not given) is higher in INHIBITION: 42.79% for the first, 48.52% for the second.

Going from `COC(=O)c1sc2cccc(F)c2c1CNC(=O)C1CCCO1` (stereo not given) to `COC(=O)c1sc2cccc(F)c2c1CNC(=O)C1CC1`, the INHIBITION falls from 50.3% to 15.28%.

First: CC(C)c1nc2c(n1C)CCN(CC(=O)Nc1ccc(Cl)cn1)C2
Second: CC(C)c1nc2c(n1C)CCN(CC(=O)Nc1nccs1)C2
The INHIBITION of the first is higher: 51.92% for the first, -15.91% for the second.

Going from `CCCn1nccc1NC(=O)CN1CCc2c(nc(C3CC3)n2C)C1` to `CCCn1nccc1NC(=O)CN1CCc2c(nc(C(C)C)n2C)C1`, the INHIBITION rises from 49.6% to 56.12%.

First: Cn1c(C2CC2)nc2c1CCN(CC(=O)Nc1nncs1)C2
Second: Cc1csc(NC(=O)CN2CCc3c(nc(C4CC4)n3C)C2)n1
The INHIBITION of the first is higher: 22.51% for the first, -1.02% for the second.

First: CC(C)c1nc2c(n1C)CCN(CC(=O)Nc1ccnn1C(C)C)C2
Second: CC(C)c1nc2c(n1C)CCN(CC(=O)Nc1nncs1)C2
The INHIBITION of the first is lower: -42.83% for the first, 60.09% for the second.

Compared with `Cc1nnc(NC(=O)CN2CCc3c(nc(C(C)C)n3C)C2)s1`, `Cc1nc(C)n(CC2CCCN2CC(=O)Nc2cc(C(C)C)no2)n1` (stereo not given) is higher in INHIBITION: 22.63% for the first, 35.42% for the second.

Going from `Cc1ccc2c(c1)C1(CCNCC1)CN2C(=O)CN(C)C` to `CN(C)C(=O)C1CCC2(CCNCC2)C1` (stereo not given), the INHIBITION rises from 15.58% to 26.55%.

Compared with `O=C(Nc1cccnc1)C1Cc2nc(-c3ccsc3)sc2N1CC1CC1` (stereo not given), `O=C(Nc1cccc(CNCc2cccnc2)c1)C1CCCC1` is lower in INHIBITION: 18.2% for the first, 14.53% for the second.

Compared with `CCn1c(CN(C)C(=O)c2ccc(OC)nc2)nc2ccccc21`, `COc1ccc(Cn2cc(C(=O)N(C)Cc3cnccn3)nn2)cc1` is higher in INHIBITION: -33.03% for the first, -21.09% for the second.

Compared with `O=C(c1cscn1)N1C[C@@H]2C[C@@H](c3nnc(C4CC4)o3)O[C@@H]2C1`, `CC(C)Oc1ncc(C(=O)N2CCC(N(C)C)CC2)cc1Cl` is higher in INHIBITION: -4.1% for the first, 55.36% for the second.

First: Cn1cc(CNC2CCc3ncnn3C2)c(-c2ccncc2)n1 (stereo not given)
Second: Cc1cc(NC2CCc3ncnn3C2)n2nc(C(F)(F)F)nc2n1 (stereo not given)
The INHIBITION of the first is higher: 49.88% for the first, -30.02% for the second.

Compared with `COc1ccc(C(=O)C2CCCN(Cc3cc(C)n[nH]3)C2)c(OC)c1` (stereo not given), `CC(C)Oc1ncc(C(=O)N2CCCC(C(=O)O)C2)cc1Cl` (stereo not given) is lower in INHIBITION: 15.08% for the first, 0.51% for the second.

Compared with `O=C(C[S+]([O-])Cc1cccc(F)c1)NC1CCCC1` (stereo not given), `COc1ccc(NC(=O)CN2CCS(=O)(=O)CC2)cn1` is lower in INHIBITION: 27.67% for the first, -9.39% for the second.

Going from `CC(O)CN1CCN(C(=O)c2cnc(OC(C)C)c(Cl)c2)CC1` (stereo not given) to `CCN1CCCN(C(=O)c2cnc(OC(C)C)c(Cl)c2)CC1`, the INHIBITION falls from 19.59% to -16.16%.

First: CC(C)Oc1ncc(C(=O)N2CCC(NC(=O)C3CC3)CC2)cc1Cl
Second: CC(C)Oc1ncc(C(=O)N2CCC(CC(N)=O)CC2)cc1Cl
The INHIBITION of the first is lower: -58.69% for the first, 64.9% for the second.

Going from `CC(=O)N1CCCN(C(=O)c2cnc(OC(C)C)c(Cl)c2)CC1` to `CC(=O)N1CCN(C(=O)c2cnc(OC(C)C)c(Cl)c2)CC1`, the INHIBITION rises from 31.51% to 55.36%.

Compared with `CCc1nc(N)nc(N2CCCC3(CCOCC3)C2)c1C`, `O=C(CC1CC1)N1CCC2(COCc3cnc(N4CCOCC4)nc32)C1` (stereo not given) is higher in INHIBITION: 39.57% for the first, 51.72% for the second.

Going from `Cc1ocnc1C(=O)N(C)[C@@H]1CC[C@@H](n2ccnc2C)[C@@H]1O` to `CCc1noc(CN(CC)C(=O)CC2C(=O)NCCN2CC=C(C)C)n1` (stereo not given), the INHIBITION rises from -12.75% to 3.66%.

First: O=C1CN(C(=O)CNC(CC(F)(F)F)c2ccc(F)cc2)CCN1 (stereo not given)
Second: COc1c(CNC(c2ccccc2)c2ccc(F)cc2)c(C)nn1C (stereo not given)
The INHIBITION of the first is lower: 7.05% for the first, 13.67% for the second.

Going from `Cc1noc(C(C)N2CCN(CCn3ccccc3=O)CC2)n1` (stereo not given) to `CN(C)CCOc1ccccc1N1CCN(C(=O)C(C)(C)C#N)CC1`, the INHIBITION falls from 25.78% to -4.91%.

Compared with `CCc1noc(CN(CC)C(=O)CC2C(=O)NCCN2CC(C)(C)C)n1` (stereo not given), `CCN(Cc1noc(C)n1)C(=O)CC1C(=O)NCCN1CC(C)(C)C` (stereo not given) is higher in INHIBITION: 43.6% for the first, 55.84% for the second.

Compared with `O=C(CN1CCS(=O)(=O)CC1)Nc1ccc(N2CCCC2)nc1`, `CN(C)c1ccc(NC(=O)CN2CCS(=O)(=O)CC2)cn1` is higher in INHIBITION: -4.89% for the first, 71.64% for the second.

Going from `c1cncc(-c2ccc3c(c2)C2(CC3)CCN(c3nncs3)CC2)c1` to `COCCC(=O)N1CCC2(COCc3cnc(-c4cccnc4)nc32)C1` (stereo not given), the INHIBITION falls from 12.3% to -20.41%.

Going from `CCc1ccc(-c2c(C)c(-c3cnn(C)c3)nc(N)c2C#N)o1` to `Cc1c(-c2cnn(C)c2)nc(N)c(C#N)c1-c1ccc(CO)o1`, the INHIBITION rises from 49.25% to 55.7%.

Going from `Cc1cc(-c2c(C)c(-c3cnn(C)c3)nc(N)c2C#N)oc1C` to `COCCC(=O)N1CCC2(COCc3cnc(-c4ccccc4)nc32)C1` (stereo not given), the INHIBITION rises from 23.43% to 50.32%.

Compound `O=C(C1CC1)N1CCC2(COCc3cnc(N4CCOCC4)nc32)C1` (stereo not given) has an INHIBITION of 29.95%.
